# PubChem BioAssay (EPA / NIEHS)
# Inconclusive results are not listed. Active and inactive are the calls of the source. The calls were made as follows, unless noted: active = hit-call score of the fitted dose curve at least 0.9, where 1 is the maximum; inactive = score below 0.9.
# Tests used:
# [1] = UKN4_HCS_LUHMES_neurite_outgrowth: University of Konstanz (UKN) Leist Lab Neurite Outgrowth Assay in human LUHMES cells (UKN4) (AID 2284206); conditions: actives raise or lower the signal
# Outline: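 Read-out: calcein-AM neurite area by high-content fluorescence imaging, with Hoechst H-33342 viability counterstain, after 24 h chemical exposure of day-2 differentiated LUHMES cells. Activity fitted bidirectionally against DMSO baseline.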
# [2] = IUF_NPC1b_proliferation_BrdU_72hr: Leibniz Research Institute for Environmental Medicine (IUF) 72-hour Neural Progenitor Cell Bromodeoxyuridine (BrdU) Proliferation Assay (NPC1b) (AID 2284207)
# Outline: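 Neural progenitor spheres of human fetal origin are treated for three days; BrdU added for the last 16 h is quantified by luminescence ELISA, with DMSO as baseline and EGF/FGF omission as positive control.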
# [3] = IUF_NPC1a_proliferation_area_72hr: Leibniz Research Institute for Environmental Medicine (IUF) 72-hour Neural Progenitor Cell Proliferation Area Assay (NPC1a) (AID 2284208)
# Outline: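 Proliferation is scored as sphere area gain in primary human fetal neural progenitors treated for 72 h in EGF/FGF-containing medium. Viability, LDH and BrdU readouts come from the same wells.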
# [4] = IUF_NPC1_viability_72hr: Viability Assessment at 72 hours in the Leibniz Research Institute for Environmental Medicine (IUF) Neural Progenitor Cell Proliferation Assay (NPC1) (AID 2284209)
# Outline: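 Alamar blue fluorescence (RFU) after 72 h exposure, normalized to DMSO baseline. hNPC spheres from GW 16-19 fetal cortex, single sphere per well in growth-factor medium; no compound renewal.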
# [5] = CCTE_Mundy_HCI_Cortical_Synap_Neur_Matur_NeuriteSpotCountPerNeuriteLength: CCTE's Synaptogenesis and Neurite Maturation Assay in rat cortical cells for Neurite Spot Count per Neurite Length, Mundy Lab (AID 2284210)
# Outline: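 Neurite-associated synapse density (synaptophysin puncta per unit neurite length) is measured by fluorescence high-content imaging in rat cortical cultures treated from DIV 7 and fixed at DIV 12, with DMSO as negative control.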
# [6] = CCTE_Mundy_HCI_Cortical_Synap_Neur_Matur_BPCount: CCTE's Synaptogenesis and Neurite Maturation Assay in rat cortical cells for Branch Point Count, Mundy Lab (AID 2284211)
# Outline: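 In this multiplexed morphology assay, cortical cells from rat receive chemicals at DIV 7 and are fixed at DIV 12, then immunostained and imaged; branch points are counted, with DMSO as baseline.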
# [7] = CCTE_Mundy_HCI_Cortical_NOG_NeuriteCount: CCTE's Neurite Outgrowth Assay in rat cortical cells for Neurite Count, Mundy Lab (AID 2284212);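 also: cells fixed about two days after chemical exposure began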
# Outline: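 Rat cortical primary cells; compound added 2 h post-plating, 1/10 dilution of working solution. Anti-betaIII-tubulin/AF488 ICC; ArrayScan neurite count vs DMSO.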
# [8] = CCTE_Mundy_HCI_Cortical_Synap_Neur_Matur_NeuriteLength: CCTE's Synaptogenesis and Neurite Maturation Assay in rat cortical cells for Neurite Length, Mundy Lab (AID 2284214)
# Outline: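 Read-out: high-content imaging of MAP2-labelled neurites, with synaptophysin and Hoechst co-stain, in rat cortical cultures fixed at DIV 12. Activity fitted in positive direction relative to DMSO baseline.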
# [9] = CCTE_Mundy_HCI_Cortical_Synap_Neur_Matur_NeuriteSpotCountPerNeuron: CCTE's Synaptogenesis and Neurite Maturation Assay in rat cortical cells for Neurite Spot Count per Neuron Count, Mundy Lab (AID 2284215)
# Outline: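 Synapse density is scored as synaptophysin spots along neurites per neuron in fixed rat cortical neurons, measured at DIV 12 after chemical dosing at DIV 7. DMSO is the negative control and activity baseline.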
# [10] = CCTE_Mundy_HCI_Cortical_Synap_Neur_Matur_SynapseCount: CCTE's Synaptogenesis and Neurite Maturation Assay in rat cortical cells for Synapse Count, Mundy Lab (AID 2284218)
# Outline: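 Read-out: synapse number per neuron, automated high-content imaging of fixed cells immunostained for MAP2 and synaptophysin plus Hoechst nuclei. Rat primary cortical cultures, AraC at DIV 5, chemical dosing DIV 7–12. Positive-direction fit relative to DMSO.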
# [11] = CCTE_Mundy_HCI_Cortical_Synap_Neur_Matur_NeuriteCount: CCTE's Synaptogenesis and Neurite Maturation Assay in rat cortical cells for Neurite Count, Mundy Lab (AID 2284222);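 also: exposure from day 7 to day 12 in vitro with readout at day 12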
# Outline: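 Chemical exposure runs DIV 7–12 in rat cortical cultures, glia suppressed by AraC at DIV 5; measurement is at DIV 12. Imaging-derived neurite counts are fitted against DMSO baseline.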
# [12] = CCTE_Mundy_HCI_Cortical_Synap_Neur_Matur_CellBodySpotCount: CCTE's Synaptogenesis and Neurite Maturation Assay in rat cortical cells for Cell Body Spot Count, Mundy Lab (AID 2284223)
# Outline: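 Synapse number at neuronal cell bodies was quantified as synaptophysin puncta per neuron in rat cortical cultures exposed from DIV 7 to DIV 12. Values were normalised to DMSO.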
# [13] = CCTE_Mundy_HCI_hNP1_Pro_ResponderAvgInten: CCTE's Proliferation Assay in human neuroprogenitor cells, Mundy Lab (AID 2284224; active = hit-call score of the fitted dose curve at least 0.9, where 1 is the maximum;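 also: human neural progenitor cells hNP1 derived from WA09 embryonic stem cells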)
# Outline: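 Human neuroprogenitors (hNP1, WA09 lineage) receive test chemical after 40 to 44 hours of attachment. A four-hour BrdU pulse begins twenty hours later, followed by fixation and high content imaging; signal is referenced to DMSO controls.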
# [14] = UKN4_HCS_LUHMES_cell_viability: Viability Assessment in the University of Konstanz (UKN) Leist Lab Neurite Outgrowth Assay in human LUHMES cells (UKN4) (AID 2284232)
# Outline: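 Day-2 differentiated LUHMES, 30000 cells/well, dosed ~30 min–2 h post-seeding; 24 h treatment incl. staining; Hoechst H-33342 + calcein-AM at 23.5 h; HCS imaging; DMSO-normalized, bidirectional fit.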
# [15] = CCTE_Mundy_HCI_Cortical_NOG_NeuronCount: CCTE's Neurite Outgrowth Assay in rat cortical cells for Neuron Count, Mundy Lab (AID 2284236; active = hit-call score of the fitted dose curve at least 0.9, where 1 is the maximum;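 also: neurons counted by imaging betaIII-tubulin and Hoechst stained cortical cells; cells exposed to compound for about 48 hours before fixation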)
# Outline: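 Read-out: neuron number by high-content imaging of betaIII-tubulin (Alexa Fluor-488) and Hoechst-labelled rat primary cortical cells.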
# [16] = CCTE_Mundy_HCI_Cortical_NOG_BPCount: CCTE's Neurite Outgrowth Assay in rat cortical cells for Branch Point Count, Mundy Lab (AID 2284237);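 also: branch points counted about two days after chemical exposure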
# Outline: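 Measured 50.33 h after dosing, this morphology endpoint uses rat primary cortical cultures labelled for betaIII-tubulin. Branch points are quantified by high-content imaging, with DMSO as negative control and baseline.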
# [17] = CCTE_Mundy_HCI_hNP1_Casp3_7: CCTE's Caspase-Glo 3/7 Assay in human neuroprogenitor cells for Apoptosis, Mundy Lab (AID 2284240)
# Outline: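 Neuroepithelial-lineage stem cells from WA09 embryonic cells were treated with chemicals after 40–44 h of culture. Twenty-four hours later, caspase-3/7 activation was detected luminescently after a 30 min room-temperature reagent step, with DMSO as baseline.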
# [18] = CCTE_Mundy_HCI_hNP1_CellTiter: CCTE's Cell Titer-Glo 2 Assay in human neuroprogenitor cells for Viability, Mundy Lab (AID 2284241; active = hit-call score of the fitted dose curve at least 0.9, where 1 is the maximum)
# Outline: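 Measures ATP content in human neural progenitors derived from WA09 embryonic cells. Read-out at 26.5 hours after dosing, with DMSO serving as the negative control and baseline.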
# [19] = IUF_NPC2c_oligodendrocyte_migration_120hr: Leibniz Research Institute for Environmental Medicine (IUF) 120-hour Neural Progenitor Cell Migration Assay for Oligodendrocyte Migration (NPC2c) (AID 2284297);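 also: O4-positive oligodendrocyte migration distance divided by radial glia migration distance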
# Outline: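 Primary hNPC spheres migrating on extracellular matrix, exposed five days to a 7-point dilution series with solvent control. Oligodendrocyte migration was scored by high-content imaging of O4 immunostaining and expressed relative to radial glia distance.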
# [20] = IUF_NPC2a_radial_glia_migration_120hr: Leibniz Research Institute for Environmental Medicine (IUF) 120-hour Neural Progenitor Cell Migration Assay for Radial Glia Migration (NPC2a) (AID 2284298)
# Outline: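 In this multiplexed test, fetal hNPC spheres migrate radially on poly-D-lysine/laminin in N2 medium (37C, 5% CO2, pH 7.2-7.6) under continuous compound exposure over five days. Migration is scored at 120 h from automated Hoechst nuclear imaging.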
# [21] = IUF_NPC2a_radial_glia_migration_72hr: Leibniz Research Institute for Environmental Medicine (IUF) 72-hour Neural Progenitor Cell Migration Assay for Radial Glia Migration (NPC2a) (AID 2284299)
# Outline: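 Readout: mean of four manual brightfield measurements of radial glia migration distance (um) at 72 h. hNPC spheres (0.3 mm) exposed to 7 compound concentrations plus solvent control on PDL/laminin, 37C, 5% CO2; activity fitted relative to DMSO.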
# [22] = IUF_NPC2b_neuronal_migration_120hr: Leibniz Research Institute for Environmental Medicine (IUF) 120-hour Neural Progenitor Cell Migration Assay for Neuron Migration (NPC2b) (AID 2284300)
# Outline: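 Neurons identified by TUBB3 immunostaining and Hoechst nuclei; migration distance measured automatically on fixed wells at 120 h, normalized to glia migration. Exposure spanned five days of differentiation in N2 medium, seven test concentrations.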
# [23] = IUF_NPC3_neuronal_differentiation_120hr: Leibniz Research Institute for Environmental Medicine (IUF) 120-hour Neuronal Differentiation Assay (NPC3) (AID 2284301)
# Outline: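 Neuronal differentiation of primary human neural progenitors measured by high-content imaging: percent TUBB3+ of Hoechst+ nuclei within migrated area at 120 h, seven-point serial dilution plus solvent control, gain or loss relative to DMSO.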
# [24] = IUF_NPC4_neurite_length_120hr: Leibniz Research Institute for Environmental Medicine (IUF) 120-hour Neuronal Morphology Assay for Neurite Length (NPC4) (AID 2284302)
# Outline: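 Neurons from differentiating human fetal neural progenitor spheres are scored for average neurite length after five days of compound exposure. Fitting uses DMSO as negative control.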
# [25] = IUF_NPC5_oligodendrocyte_differentiation_120hr: Leibniz Research Institute for Environmental Medicine (IUF) 120-hour Oligodendrocyte Differentiation Assay (NPC5) (AID 2284304; active = hit-call score of the fitted dose curve at least 0.9, where 1 is the maximum;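 also: primary human fetal neural progenitor spheres plated to migrate and differentiate; share of O4-positive cells among Hoechst nuclei found by CNN image analysis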)
# Outline: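 Human primary NPC neurospheres migrating and differentiating on laminin for 120 h under continuous compound exposure (serial dilution, solvent control). Endpoint: percent O4+ oligodendrocytes among Hoechst nuclei, detected by CNN image analysis, with DMSO as negative control.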
# [26] = IUF_NPC4_neurite_area_120hr: Leibniz Research Institute for Environmental Medicine (IUF) 120-hour Neuronal Morphology Assay for Neurite Area (NPC4) (AID 2284305; active = hit-call score of the fitted dose curve at least 0.9, where 1 is the maximum)
# Outline: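 Endpoint at 120 h: automated imaging of TUBB3/Hoechst-stained differentiating human neural progenitor spheres, neurite area per neuron from skeletonization. DMSO solvent control, not above 0.1%, set the baseline; medium was half-replaced on day 3.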
# [27] = IUF_NPC2-5_cytotoxicity_72hr: Cytotoxicity Assessment at 72 hours in the Leibniz Research Institute for Environmental Medicine (IUF) Neural Progenitor Cell Migration and Differentiation Assay for Cytotoxicity (NPC2-5) (AID 2284306; active = hit-call score of the fitted dose curve at least 0.9, where 1 is the maximum;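 also: LDH release into supernatant measured by resorufin fluorescence marking membrane damage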)
# Outline: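 Primary human neural progenitor spheres migrate and differentiate on laminin. Compound is present from the start of differentiation, with DMSO kept at or below 0.1%. At 72 h, supernatant LDH is quantified fluorometrically, with values fitted in the positive direction.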
# [28] = IUF_NPC2-5_cytotoxicity_120hr: Cytotoxicity Assessment at 120 hours in the Leibniz Research Institute for Environmental Medicine (IUF) Neural Progenitor Cell Migration and Differentiation Assay (NPC2-5) (AID 2284307; active = hit-call score of the fitted dose curve at least 0.9, where 1 is the maximum)
# Outline: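 Fluorescence (RFU) from LDH-driven resazurin reduction in medium supernatants measured loss of membrane integrity after 120 h of compound exposure of differentiating primary human neural progenitor spheres on an extracellular matrix.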
# [29] = IUF_NPC2-5_cell_number_120hr: Cell Number Assessment at 120 hours in the Leibniz Research Institute for Environmental Medicine (IUF) Neural Progenitor Cell Migration and Differentiation Assay (NPC2-5) (AID 2284308);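 also: count of Hoechst-stained nuclei in migration zone around plated human neural progenitor spheres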
# Outline: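 Cell number is taken as all Hoechst-positive nuclei detected in the area into which cells migrate out of the sphere, scored at 120 h and referenced to DMSO solvent control, which was kept at no more than 0.1%.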
# [30] = IUF_NPC2-5_viability_120hr: Viability Assessment at 120 hours in the Leibniz Research Institute for Environmental Medicine (IUF) Neural Progenitor Cell Migration and Differentiation Assay (NPC2-5) (AID 2284312)
# Outline: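 Human fetal (GW 16-19) neural progenitor spheres of 0.3 mm were plated on poly-D-lysine/laminin in N2 differentiation medium and exposed from day 0 for 120 h, with half-medium refresh at day 3. Viability was read as alamar blue resazurin-to-resorufin fluorescence against DMSO.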
# [31] = CCTE_Mundy_HCI_iCellGluta_NOG_NeuriteLength: CCTE's Neurite Outgrowth Assay in iCellGluta cells for Neurite Length, Mundy Lab (AID 2284318; active = hit-call score of the fitted dose curve at least 0.9, where 1 is the maximum)
# Outline: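 Automated high-content imaging of betaIII-tubulin (Alexa Fluor-488) and Hoechst-stained cells gave neurite length, normalized to the DMSO baseline.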
# [32] = IUF_NPC1_cytotoxicity_72hr: Cytotoxicity Assessment at 72 hours in the Leibniz Research Institute for Environmental Medicine (IUF) Neural Progenitor Cell Proliferation Assay (NPC1) (AID 2284332; active = hit-call score of the fitted dose curve at least 0.9, where 1 is the maximum;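 also: rising LDH signal means more cytotoxicity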)
# Outline: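 LDH in supernatant, resazurin→resorufin fluorescence (RFU), 72 h exposure, no re-dosing. Cells: primary hNPC spheres, one per well, EGF+FGF medium, 37C/5% CO2, pH 7.2-7.6. Fit: positive direction vs baseline and dynamic range.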
# [33] = CCTE_Mundy_HCI_iCellGluta_NOG_NeuronCount: CCTE's Neurite Outgrowth Assay in iCellGluta cells for Neuron Count, Mundy Lab (AID 2284340; active = hit-call score of the fitted dose curve at least 0.9, where 1 is the maximum;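 also: cells fixed about 48 h after compound addition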)
# Outline: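 Neuron count read by automated high-content imaging of Hoechst 33342 and betaIII-tubulin/Alexa Fluor-488 labelling in human iPSC glutamatergic neurons. Activity fitted relative to DMSO.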
# [34] = CCTE_Mundy_HCI_iCellGluta_NOG_NeuriteCount: CCTE's Neurite Outgrowth Assay in iCellGluta cells for Neurite Count, Mundy Lab (AID 2284342; active = hit-call score of the fitted dose curve at least 0.9, where 1 is the maximum;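 also: chemical exposure about 48 hours starting 2 hours after plating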)
smiles,measurement,setting,value
O=C1CC2(CCCC2)CC(=O)N1CCCCN1CCN(c2ncccn2)CC1,AC50,[1],15.3 µM (active)
same,outcome,[2],inactive
same,outcome,[3],inactive
same,outcome,[4],inactive
same,outcome,[5],inactive
same,outcome,[6],inactive
same,AC50,[7],11.9 µM (active)
same,outcome,[8],inactive
same,outcome,[9],inactive
same,outcome,[10],inactive
same,outcome,[11],inactive
same,outcome,[12],inactive
same,outcome,[13],inactive
same,outcome,[14],inactive
same,outcome,[15],inactive
same,AC50,[16],9.79 µM (active)
same,outcome,[17],inactive
same,outcome,[18],inactive
same,outcome,[19],inactive
same,outcome,[20],inactive
same,outcome,[21],inactive
same,outcome,[22],inactive
same,outcome,[23],inactive
same,outcome,[24],inactive
same,outcome,[25],inactive
same,outcome,[26],inactive
same,outcome,[27],inactive
same,outcome,[28],inactive
same,outcome,[29],inactive
same,outcome,[30],inactive
same,outcome,[31],inactive
same,outcome,[32],inactive
same,outcome,[33],inactive
same,outcome,[34],inactive
